Several values for one entry are separate records, joined by “and”; a condition that tells them apart may be missing. Equal values may be shown once. Compounds without any hit were thinned out: in the full panel of roughly 83,000, 20% have a hit.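 Results are percent growth after 48 hours of single-concentration exposure. 100 means growth as in untreated cells, lower positive values show inhibition; negative values down to -100 show cell death.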 Unmarked numbers belong to inactive results. Activity calls are given as the source filed them. The calls were made as follows: active = growth percent below 10; inactive = the rest.
Legend:
Experiment in all cases: NCI-60 one-dose screen, 48 h (100 = growth as untreated, 0 = no growth, -100 = all killed)
Details in all cases: 10 µM unless noted
T-47D breast = system: T-47D breast
BT-549 breast = system: BT-549 breast
MDA-MB-435 melanoma = system: MDA-MB-435 melanoma
SW-620 colon = system: SW-620 colon
MCF7 breast = system: MCF7 breast
HCT-116 colon = system: HCT-116 colon
HCC-2998 colon = system: HCC-2998 colon
KM12 colon = system: KM12 colon
MDA-MB-468 breast = system: MDA-MB-468 breast

CC1=C(C(=O)OC(C)C)C(c2ccc(O)cc2)NC(=O)N1 (stereo not given)
growth (T-47D breast): 101% | growth (BT-549 breast): 96.1% | growth (MDA-MB-435 melanoma): 99.9% | growth (SW-620 colon): 103% | growth (MCF7 breast): 98.6% | growth (HCT-116 colon): 97.1% | growth (HCC-2998 colon): 111% | growth (KM12 colon): 111% | growth (MDA-MB-468 breast): 103%

C=CCn1c(O)c(N=Nc2nc(-c3cc4ccccc4oc3=O)cs2)c2ccccc21
growth (T-47D breast): 88.8% | growth (BT-549 breast): 67.3% | growth (MDA-MB-435 melanoma): 98.5% | growth (SW-620 colon): 101% | growth (MCF7 breast): 33.4% | growth (HCT-116 colon): 39.3% | growth (HCC-2998 colon): 78.4% | growth (KM12 colon): 79.4% | growth (MDA-MB-468 breast): 70.3%

FC(F)(F)c1cc2c(Cl)ncnc2n1CCN1CCCCC1
growth (T-47D breast): 70.5% | growth (BT-549 breast): -3.05% (active) | growth (MDA-MB-435 melanoma): 56% | growth (SW-620 colon): 34% | growth (MCF7 breast): 52.1% | growth (HCT-116 colon): 8.04% (active) | growth (HCC-2998 colon): -75.1% (active) | growth (KM12 colon): 93.9% | growth (MDA-MB-468 breast): -10.6% (active)

O=C(Nc1ccc(-c2ccc3c(c2)NC(=O)/C3=C\c2ccc[nH]2)cc1)Nc1ccc(Cl)c(Cl)c1
growth (T-47D breast): 18.8% | growth (BT-549 breast): 40.5% | growth (MDA-MB-435 melanoma): 62.6% | growth (SW-620 colon): 16.7% | growth (MCF7 breast): 9.81% (active) | growth (HCT-116 colon): 35.3% | growth (HCC-2998 colon): 83.5% | growth (KM12 colon): 8.6% (active) | growth (MDA-MB-468 breast): -16.8% (active)

COc1ccc(C(=O)c2cc(C(C)=O)c3c(C)cc(C)cn23)cc1
growth (T-47D breast): 48.6% | growth (BT-549 breast): 25.4% | growth (MDA-MB-435 melanoma): 49.1% | growth (SW-620 colon): 82.2% | growth (MCF7 breast): 35.2% | growth (HCT-116 colon): 19.6% | growth (HCC-2998 colon): 76.1% | growth (KM12 colon): 71.2% | growth (MDA-MB-468 breast): 59.6%

O=C1c2cccc3c(N4CCN(c5ccccc5)CC4)ccc(c23)C(=O)N1c1cccc(-c2nn(-c3ccccc3)cc2-c2nc3ccccc3s2)c1
growth (T-47D breast): 114% | growth (BT-549 breast): 126% | growth (MDA-MB-435 melanoma): 106% | growth (SW-620 colon): 98% | growth (MCF7 breast): 81.2% | growth (HCT-116 colon): 101% | growth (HCC-2998 colon): 115% | growth (KM12 colon): 104% | growth (MDA-MB-468 breast): 96.9%

COc1cc(CNC(=O)C[C@H](C)CCC=C(C)C)ccc1OCc1cn(-c2ccccc2F)nn1
growth (T-47D breast): 60.6% | growth (BT-549 breast): 71% | growth (MDA-MB-435 melanoma): 100% | growth (SW-620 colon): 92.7% | growth (MCF7 breast): 66.9% | growth (HCT-116 colon): 60.2% | growth (HCC-2998 colon): 101% | growth (KM12 colon): 99.3% | growth (MDA-MB-468 breast): 57.7%

COc1c(B(O)O)cc(F)cc1-c1nc2c(F)cc3[nH]ncc3c2c2c1CCCC2
growth (T-47D breast): 33.7% | growth (BT-549 breast): -62.2% (active) | growth (MDA-MB-435 melanoma): 31% | growth (SW-620 colon): 0.792% (active) | growth (MCF7 breast): -2.86% (active) | growth (HCT-116 colon): 4.76% (active) | growth (HCC-2998 colon): 20.1% | growth (KM12 colon): 7.55% (active) | growth (MDA-MB-468 breast): -11% (active)

COc1ccc(Nc2ncnc3sc4c(c23)CCN(Cc2ccccc2)C4)cc1
growth (T-47D breast): 27.3% | growth (BT-549 breast): 38.8% | growth (MDA-MB-435 melanoma): 82.1% | growth (SW-620 colon): 99.8% | growth (MCF7 breast): 53.4% | growth (HCT-116 colon): 86.4% | growth (HCC-2998 colon): 105% | growth (KM12 colon): 82.1% | growth (MDA-MB-468 breast): 56.6%

C/C(=N/O)c1ccc(NC(=O)CSc2nnc(-c3ccc4nc(-c5ccc(Cl)cc5)[nH]c4c3)o2)cc1
growth (T-47D breast): 97.8% | growth (BT-549 breast): -8.14% (active) | growth (MDA-MB-435 melanoma): 18.3% | growth (SW-620 colon): 67.4% | growth (MCF7 breast): 55.3% | growth (HCT-116 colon): 69% | growth (HCC-2998 colon): 128% | growth (KM12 colon): 36.4% | growth (MDA-MB-468 breast): 122%

C[C@@H]1[C@H]2C[C@@H](C[C@H]1NCc1nc3ccccc3n1C1CCCCCC1)C2(C)C
growth (T-47D breast): 48% | growth (BT-549 breast): 72.8% | growth (MDA-MB-435 melanoma): 73.6% | growth (SW-620 colon): 49.6% | growth (MCF7 breast): 28.1% | growth (HCT-116 colon): 23.4% | growth (HCC-2998 colon): 37.6% | growth (KM12 colon): 68.6% | growth (MDA-MB-468 breast): 2.05% (active)

O=C(CSc1nnc(-c2ccc(-c3nc4ccccc4[nH]3)cc2)o1)Nc1ccc(Br)cc1
growth (T-47D breast): 32.8% | growth (BT-549 breast): 37.1% | growth (MDA-MB-435 melanoma): 18.3% | growth (SW-620 colon): -47% (active) | growth (MCF7 breast): 9.69% (active) | growth (HCT-116 colon): 10.3% | growth (HCC-2998 colon): 71.2% | growth (KM12 colon): 21.7% | growth (MDA-MB-468 breast): 67.3%

Cc1cccc(/C=C/c2ccc(NC(=S)NCCCCN(C)C)cc2)c1
growth (T-47D breast): -67.8% (active) | growth (BT-549 breast): -72.6% (active) | growth (MDA-MB-435 melanoma): -90% (active) | growth (SW-620 colon): -85.3% (active) | growth (MCF7 breast): -73.7% (active) | growth (HCT-116 colon): -45.1% (active) | growth (HCC-2998 colon): -92.7% (active) | growth (KM12 colon): -48.6% (active) | growth (MDA-MB-468 breast): -83.5% (active)

CSc1ccc(OCc2nc3ccccc3n2-c2cccc(NS(C)(=O)=O)c2)cc1
growth (T-47D breast): 99.4% and 78.4% | growth (BT-549 breast): 131% and 105% | growth (MDA-MB-435 melanoma): 105% and 98.3% | growth (SW-620 colon): 102% and 94.4% | growth (MCF7 breast): 89.9% and 55.7% | growth (HCT-116 colon): 101% and 70.6% | growth (HCC-2998 colon): 122% and 112% | growth (KM12 colon): 103% and 78.8% | growth (MDA-MB-468 breast): 110% and 98.2%

COc1c(B(O)O)cc(F)cc1-c1nc2ccc3[nH]ncc3c2c2c1COCC2
growth (T-47D breast): 62.6% | growth (BT-549 breast): -7.9% (active) | growth (MDA-MB-435 melanoma): 87.1% | growth (SW-620 colon): 34.3% | growth (MCF7 breast): 44.7% | growth (HCT-116 colon): 19.8% | growth (HCC-2998 colon): 80.3% | growth (KM12 colon): 70.2% | growth (MDA-MB-468 breast): 41.9%

COc1ccccc1Nc1nnc(-c2c[nH]c3ccccc23)o1
growth (T-47D breast): 16.6% | growth (BT-549 breast): 39.7% | growth (MDA-MB-435 melanoma): -40.8% (active) | growth (SW-620 colon): 40.9% | growth (MCF7 breast): 10.6% | growth (HCT-116 colon): 12.5% | growth (HCC-2998 colon): 7.55% (active) | growth (KM12 colon): 2.26% (active) | growth (MDA-MB-468 breast): -25.4% (active)

Cc1cc(C)c2[nH]c(=O)c(C(c3nnnn3Cc3ccc4c(c3)OCO4)N3CCN(C)CC3)cc2c1 (stereo not given)
growth (T-47D breast): 112% | growth (BT-549 breast): 106% | growth (MDA-MB-435 melanoma): 106% | growth (SW-620 colon): 110% | growth (MCF7 breast): 101% | growth (HCT-116 colon): 105% | growth (HCC-2998 colon): 121% | growth (KM12 colon): 105% | growth (MDA-MB-468 breast): 113%

CCOC(=O)c1ccc(NC(=S)NC(=O)c2cccc(NC(=O)c3ccc(C)cc3)c2)cc1
growth (T-47D breast): 67.9% | growth (BT-549 breast): 63.3% | growth (MDA-MB-435 melanoma): 86.1% | growth (SW-620 colon): 68.2% | growth (MCF7 breast): 64.2% | growth (HCT-116 colon): 49.1% | growth (HCC-2998 colon): 98.4% | growth (KM12 colon): 97.5% | growth (MDA-MB-468 breast): 94.1%

CCCCCCCCc1cccc(CC(=O)Nc2ccc(C)cc2C(=O)O)c1
growth (T-47D breast): 65.6% [25 µM] | growth (BT-549 breast): 73.6% [25 µM] | growth (MDA-MB-435 melanoma): 54.9% [25 µM] | growth (SW-620 colon): 51.2% [25 µM] | growth (MCF7 breast): 36.7% [25 µM] | growth (HCT-116 colon): 28.1% [25 µM] | growth (HCC-2998 colon): 69.4% [25 µM] | growth (KM12 colon): 45.8% [25 µM] | growth (MDA-MB-468 breast): 73% [25 µM]

COc1ccc(Nc2nnc(-c3c[nH]c4ccccc34)o2)cc1
growth (T-47D breast): 71.9% | growth (BT-549 breast): 77.8% | growth (MDA-MB-435 melanoma): 81.9% | growth (SW-620 colon): 93% | growth (MCF7 breast): 58.6% | growth (HCT-116 colon): 92.4% | growth (HCC-2998 colon): 108% | growth (KM12 colon): 65.3% | growth (MDA-MB-468 breast): -7.14% (active)
